Screening data: PubChem, National Center for Advancing Translational Sciences (NCATS)
Marburg entry inh: qHTS for inhibitors of binding or entry into cells for Marburg Virus; Marburg virus pseudotyped entry inhibition, cell reporter; 1.8% of 300,000 active; Potency, µM (series often up to 37.8 µM), for inactives: top-dose activity change, negative = inhibition, hits mostly inhibitors; calls by dose curve; tested in HEK293 cells; note: potency is the fitted concentration of half-maximal effect
Lassa entry inh: qHTS for Inhibitors of binding or entry into cells for Lassa Virus. Lassa virus pseudotype entry inhibition, cell reporter. Potency, µM (series often up to 37.9 µM), inactives show at the top dose activity change, negative = inhibition, actives largely listed as inhibitors. 1.2% of 300,000 active. AID 540256, 2011; calls by dose curve; tested in HEK293 cells; note: potency is the fitted concentration of half-maximal effect; nearly all actives have a fitted effect of over 50% in size
HCMV antiviral: qHTS Assay for inhibitors of the human cytomegalovirus (HCMV) | HFF cells, HCMV-luciferase reporter, 72 h; stronger effect = lower value | activity change, negative = inhibition, % at 57.5 µM | 4.5% of 410,000 active; in the data active = activity change below about -60%; inconclusive = no clear call, values can overlap the other calls; inactive = above about -39%
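Inhibition of viral replication was scored as loss of reporter luminescence in HFFs infected with HCMV-luciferase (MOI 1 PFU/cell) for 72 h; compounds tested at 2 doses, normalized to buffer and Salinomycin controls.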
FMDV inh: High Throughput Screening for Foot and Mouth Disease Virus Antivirals. 1.2% of 410,000 active. FMDV antiviral cell-based qHTS. Potency, µM (top dose mostly 57.9 µM), for inactives: at the top dose activity change, negative = inhibition, hits mostly inhibitors. AID 1159524, 2015; calls by dose curve; tested in HEK293T cells; note: read-out not given here; potency is the fitted concentration of half-maximal effect; nearly all actives have a fitted effect of over 45% in size
An asterisk follows results filed as active; ? = inconclusive; . = no result shown; [ ] = dose if it differs, or a comment. Most compounds without a hit are left out; they make up all but 6.2% or so of the library. % is set by controls: 0 for no effect and ±100 for the full control effect.

SMILES	Marburg entry inh	Lassa entry inh	HCMV antiviral	FMDV inh
CC(=O)Nc1ccc(N(C(=O)c2ccco2)C(C(=O)NC2CCCC2)c2ccc(N3CCOCC3)cc2)cc1 (centres undefined)	-1%[46.1 µM]	-15%[46.1 µM]	-32	-1%
O=C(Nc1ccc(Oc2ccccc2)cc1)c1ccc(F)c(S(=O)(=O)N2CCN(c3ccccc3F)CC2)c1	.	?	-79*	?
COc1ccc(-c2c(C#Cc3ccsc3)c3cc(-c4ccc5c(c4)OCO5)ccc3n2C)cc1	.	.	-71*	-3%
Cc1cccc(C2(c3cccc(C)c3)CC2C(=O)Nc2ccc([N+](=O)[O-])cc2O)c1 (centres undefined)	13µM*	?	-104*	?
COc1ccccc1Oc1ccc(Oc2ccccc2OC)cc1	10µM*	?	-19	-20%
O=C(c1ccco1)N1CCN(C(=O)c2cccn3c(=O)c4c5c(sc4nc23)CCCC5)CC1	.	.	-35	-1%
COc1ccc([N+](=O)[O-])cc1NC(=O)Cc1ccccc1Cl	?	-23%	?	5%
CC(=O)c1c(C)oc2ccc(N(C(C)=O)S(=O)(=O)c3ccc(F)cc3C)cc12	-21%	-3%	2	?
COC(=O)c1[nH]c2ccccc2c1NC(=O)/C=C/c1ccc2c(c1)OCO2	-11%	-3%	-11	19%
O=C(Nc1ccc(F)c(F)c1)c1oc2ccccc2c1NC(=O)C1CCCO1 (centres undefined)	1%[46.1 µM]	0%	-65*	-9%
Cc1ccc(OCc2cc(C(=O)NC(C)Cc3cccnc3)no2)cc1C (centres undefined)	.	.	-19	2%
CC1=Nc2ccccc2N=C(NC(=O)CSC(=S)N2CCCCC2)C1c1ccccc1 (centres undefined)	10µM*	-5%[46.1 µM]	10	-12%
CCCc1c(NC(=O)Nc2ccc(F)cc2)cnn1-c1ccc(Cl)cc1	?	5µM*	-81*	?
C/C(=N\NC(=O)c1ccc(Cl)cc1)c1cccs1	?	3.5µM*	-5	-48%
COc1ccc(NC(=S)Nc2ccc(OCc3ccccc3)cc2)c(OC)c1	?	-10%	-76*	0%
CC(=O)c1cccc(NS(=O)(=O)c2ccc(N/C=C\C(=O)c3ccc(C)cc3)cc2)c1	?	-3%	-2	?
CCOC(=O)C1(Cc2ccc(Cl)cc2)CCN(C(C)Cc2ccc(O)c(OC)c2)CC1 (centres undefined)	.	.	-63*	?
CCOC(=O)CC(=O)Nc1ncnc2c1C(c1ccccc1)c1c(ccc3ccccc13)O2 (centres undefined)	.	.	15	?
CN(C)/N=C/c1ccc(P(c2ccc(/C=N/N(C)C)o2)c2ccc(/C=N/N(C)C)o2)o1	?	?	-62*	17%
Nc1c(Cl)ncnc1N/N=C/c1ccc2ccccc2n1	16µM*	?	-98*	-13%
CC(=O)N1c2ccc(S(=O)(=O)N3CCCC(C(=O)Nc4ccc(F)cc4)C3)cc2CC1C (centres undefined)	.	.	-68*	?
O=C(CSC1c2ccccc2-c2ccccc21)N/N=C/c1ccc(C(=O)O)cc1	-15%[46.1 µM]	-2%[46.1 µM]	-34	-17%
N#Cc1ccc(C(=O)Nc2ccc3ccccc3c2)cc1	?	4µM*	13	30%
CC(C)(C)N=C1NC(=NC(C)(C)C)c2ccccc21	15µM*	?	-63*	-13%
COc1ccc(Sc2nnc(-c3ccccc3)cc2C#N)cc1	0%	-8%	-10	0%
SMILES	Marburg entry inh	Lassa entry inh	HCMV antiviral	FMDV inh
N#C/C(=C\c1ccc(OCc2ccccc2)cc1)C(=O)Nc1ccc(C(=O)O)cc1	-11%	?	43	20%
CC1=CC2(C)C(C3C(C)=CC2(C)C(=O)C3(C)O)C(C)(O)C1=O (centres undefined)	?	-11%[46.1 µM]	-37	-5%
O=C(Nc1ccc(Cl)cc1)Nc1ccc2c(c1)OCO2	.	.	34	34%
COc1cc(-c2nnc3sc(Cc4ccc(Cl)cc4)nn23)cc(OC)c1OC	.	.	-22	-27%
C=CCNc1oc(-c2cccc(Cl)c2)nc1C#N	.	.	32	35%
CCC(O)CNC(=O)NC(=C(Cl)Cl)c1ccc(C)c(F)c1 (centres undefined)	.	.	-81*	?
Cc1nn(-c2ccccc2)c(C)c1/C=N/n1c(-c2ccncc2)n[nH]c1=S	?	?	-74*	-9%
COc1ccc(NC(=O)CCS(=O)(=O)c2nc(-c3ccc4c(c3)OCO4)cc(C(F)(F)F)n2)cc1	-17%[46.1 µM]	-32%[46.1 µM]	-76*	-6%
CCCOc1ccc(F)cc1-c1cc(C(=O)Nc2cc(OC)ccc2OC)[nH]n1	.	.	-80*	-12%
COc1ccc(CCNc2oc(-c3cccc4ccccc34)nc2P(=O)(OC)OC)cc1OC	?	-10%	38	-18%
COc1cccc(CNC(=O)c2c(C)oc3ncnc(N4CCOCC4)c23)c1	.	?	-13	-8%
CCc1nnc(NC(=O)c2nc(S(=O)(=O)Cc3cccc(C)c3)ncc2Cl)s1	?	?	-101*	4.5µM*
Oc1cccc2cc(Nc3ccccc3)cnc12	.	.	-101*	2%
CCOc1ccc2ncc(S(=O)(=O)c3ccc(C)cc3)c(N3CCC4(CC3)OCCO4)c2c1	?	?	-90*	-22%
Cc1cc(C)c2c(N)c(C(=O)Nc3ncc(C)s3)sc2n1	0.5µM*	0.2µM*	-86*	5µM*
O=C1C(Cl)=C(NCCCO)C(=O)c2ccccc21	?	-18%	-29	?
O=C(CCc1ccccc1)NC(NC(=S)Nc1ccc(Cl)cc1)C(Cl)(Cl)Cl (centres undefined)	11µM*	?	-39	-13%
Cc1c(-c2ccc(Cl)cc2)[n+](=O)c2c(n1[O-])CCCC2	?	0%[46.1 µM]	-13	-14%
c1ccc(-c2nnc(-c3ccccn3)nc2NC2CCCCC2)cc1	3.5µM*	5µM*	-100*	2%
CCN(CCCCCN(C)C)Cc1cc2ccccc2o1	10µM*	?	-23	0%
CCNC(=S)Nc1ccc(N(c2ccccc2)C(C)C)cc1	-9%	-11%	-10	-22%
COc1ccc(C)c2sc(NC(=O)CCS(=O)(=O)c3ccccc3)nc12	?	?	-89*	-17%
Nc1nncn1C(=O)c1ccc(Cl)cc1Cl	3%[46.1 µM]	-38%	-19	-19%
CCC(=NCC1CCCO1)c1c(O)n(-c2ccccc2)c(=O)[nH]c1=O (centres undefined)	16%	?	-8	-6%
Cc1cc(Nc2cccc(Cl)c2)nc2ccc(NC(=O)c3cccnc3)cc12	.	-22%[46.1 µM]	-98*	?
SMILES	Marburg entry inh	Lassa entry inh	HCMV antiviral	FMDV inh
CC(=O)c1ccc(N2CCN(C(=O)CCC(=O)c3cccs3)CC2)cc1	3%	10%	-82*	-4%
CCCCc1nc2ccccc2c(NC(=O)CNC(C)(C)C)c1CCC	2%[46.1 µM]	15%	-21	-19%
COc1ccccc1Nc1c2c(nc3ccc(NC(=O)c4ccc(OC)c(OC)c4)cc13)CCCC2	2.2µM*	?	-99*	?
O=C(Nc1ccc2oc(-c3cc(Br)ccc3Cl)nc2c1)c1ccc2ccccc2c1	.	1%[46.1 µM]	-93*	-11%
O=C(Nc1cc(Sc2ccccn2)cc([N+](=O)[O-])c1)c1ccc([N+](=O)[O-])cc1	?	?	-29	22µM*
COCCNC(=O)/C(C#N)=C/C=C/c1ccccc1[N+](=O)[O-]	?	?	-96*	?
